Reference: ChEMBL document CHEMBL1157539, “Thousands of chemical starting points for antimalarial lead identification” (Nature, 2010)

Assays:
Type in all cases: functional
Plasmodium falciparum [1] = assay: GSK_TCMDC: Inhibition of Plasmodium falciparum 3D7 in whole red blood cells, using parasite LDH activity as an index of growth. Test compounds present at 2uM
Plasmodium falciparum [2] = assay: GSK_TCMDC: Inhibition of Plasmodium falciparum Dd2 in whole red blood cells, using parasite LDH activity as an index of growth. Test compounds present at 2uM
HepG2 = assay: GSK_TCMDC: Percent inhibition of human HepG2 cell line. Test compounds present at 10uM.

## COc1cc2nc(SCCCC#N)n(C3CCCCCC3)c(=N)c2cc1OC
Plasmodium falciparum [1]
  Inhibition: 89%
Plasmodium falciparum [2]
  Inhibition: 9%
HepG2
  Inhibition: 0%

## O=c1ccc2ccc(F)cc2n1CCN1CCC(NCc2ccc(-c3ccccn3)s2)CC1
Plasmodium falciparum [1]
  Inhibition: 98%
Plasmodium falciparum [2]
  Inhibition: 30%
HepG2
  Inhibition: 0%

## NC(=O)c1ccccc1OCC(=O)Nc1cccc(-c2ccc(-c3nc4ccccc4[nH]3)cc2)c1
Plasmodium falciparum [1]
  Inhibition: 95%
Plasmodium falciparum [2]
  Inhibition: 46%
HepG2
  Inhibition: 66%

## NC(=O)c1ccsc1NC(=O)CNC(c1ccc(F)cc1)c1cccs1 (stereo unspecified)
Plasmodium falciparum [1]
  Inhibition: 92%
Plasmodium falciparum [2]
  Inhibition: 71%
HepG2
  Inhibition: 31%

## COc1cc(OC)cc(-c2nc3ccc(OCCN(C)C)c(C#N)c3[nH]2)c1
Plasmodium falciparum [1]
  Inhibition: 99%
Plasmodium falciparum [2]
  Inhibition: 25%
HepG2
  Inhibition: 4%

## O=C(NCc1ccc(Cl)c(Cl)c1)c1ccc(-c2nc3ccc(F)cc3[nH]2)cc1
Plasmodium falciparum [1]
  Inhibition: 93%
Plasmodium falciparum [2]
  Inhibition: 9%
HepG2
  Inhibition: 0%

## CC(C)(C)NCCN(Cc1ccc(-c2ccc(C(F)(F)F)cc2)cc1)C(=O)Cn1c(SCc2ccc(F)cc2)nc(=O)c2c1CCC2.O=C(O)C(O)C(O)C(=O)O
Plasmodium falciparum [1]
  Inhibition: 97%
Plasmodium falciparum [2]
  Inhibition: 84%
HepG2
  Inhibition: 64%

## Cc1cccc2nc(-c3ccc(-c4ccc(NC(=O)C(C)CN(C)C)cc4)cc3)[nH]c12 (stereo unspecified)
Plasmodium falciparum [1]
  Inhibition: 99%
Plasmodium falciparum [2]
  Inhibition: 99%
HepG2
  Inhibition: 18%

## CC(C)(C)c1ccc(CN2CCCCC(NC(=O)c3cc(-c4cccc(Cl)c4)cs3)C2)cc1.O=C(O)C(F)(F)F (stereo unspecified)
Plasmodium falciparum [1]
  Inhibition: 96%
Plasmodium falciparum [2]
  Inhibition: 60%
HepG2
  Inhibition: 11%

## CCNC(=O)Nc1cccc(-c2cccc(-c3nc4cccc(C)c4[nH]3)c2)c1
Plasmodium falciparum [1]
  Inhibition: 85%
Plasmodium falciparum [2]
  Inhibition: 31%
HepG2
  Inhibition: 7%

## Cc1ccc(-c2cncc(-c3cc(NC4CCN(Cc5ccccc5)CC4)nc(-c4ccccc4)n3)c2)cc1
Plasmodium falciparum [1]
  Inhibition: 100%
Plasmodium falciparum [2]
  Inhibition: 66%
HepG2
  Inhibition: 0%

## N#Cc1cc(C(=O)c2cc(Br)ccc2O)cn(-c2cc(Cl)cc(Cl)c2)c1=O
Plasmodium falciparum [1]
  Inhibition: 98%
Plasmodium falciparum [2]
  Inhibition: 35%
HepG2
  Inhibition: 42%

## CN(C)Cc1cccc(-c2ccc(NC(=O)c3ccc4c(=O)n(CCN5CCCCC5)cnc4c3)cc2)c1
Plasmodium falciparum [1]
  Inhibition: 100%
Plasmodium falciparum [2]
  Inhibition: 67%
HepG2
  Inhibition: 23%

## c1ccc(Oc2ccc(Nc3ccnc4cc(-c5ccc(CNCCN6CCOCC6)o5)ccc34)cc2)cc1
Plasmodium falciparum [1]
  Inhibition: 99%
Plasmodium falciparum [2]
  Inhibition: 99%
HepG2
  Inhibition: 20%

## CN=C(NC)c1cccc(NC(=O)C=Cc2ccc(C=CC(=O)Nc3cccc(C(=NC)NC)c3)cc2)c1.Cl
Plasmodium falciparum [1]
  Inhibition: 98%
Plasmodium falciparum [2]
  Inhibition: 99%
HepG2
  Inhibition: 21%

## CC(C)(CNCc1ccc(Cl)c(Cl)c1)c1nc(-c2ccc(Cl)c(O)c2)c(-c2ccncc2)[nH]1.Cl
Plasmodium falciparum [1]
  Inhibition: 100%
Plasmodium falciparum [2]
  Inhibition: 97%
HepG2
  Inhibition: 43%

## COc1cc2nc(N3CCC(CNC(=O)c4ccc(-c5ccc(Cl)cc5)cc4)CC3)nc(N)c2cc1OC
Plasmodium falciparum [1]
  Inhibition: 100%
Plasmodium falciparum [2]
  Inhibition: 100%
HepG2
  Inhibition: 99%

## CC(C)C1C(O)=C(c2ccc3ccccc3c2)C(=O)N1Cc1cccc(F)c1 (stereo unspecified)
Plasmodium falciparum [1]
  Inhibition: 97%
Plasmodium falciparum [2]
  Inhibition: 82%
HepG2
  Inhibition: 3%

## COc1ccc(-c2ccc(NC(=O)c3ccc(C#N)cc3)cc2)cc1CN1CCC(O)CC1.O=C(O)C(F)(F)F
Plasmodium falciparum [1]
  Inhibition: 94%
Plasmodium falciparum [2]
  Inhibition: 28%
HepG2
  Inhibition: 24%

## CC(C)CNCc1ccc(-c2ccc(CN(CCCN3CCN(C)CC3)C(=O)CCC3CCCC3)cc2)cc1.O=C(O)C(F)(F)F
Plasmodium falciparum [1]
  Inhibition: 96%
Plasmodium falciparum [2]
  Inhibition: 87%
HepG2
  Inhibition: 50%

## COc1ccc(NC(=O)Nc2cc(C)nc3ccccc23)cc1Cl
Plasmodium falciparum [1]
  Inhibition: 100%
Plasmodium falciparum [2]
  Inhibition: 49%
HepG2
  Inhibition: 4%

## O=C(Nc1ccc(OC2CCN(Cc3ccc(F)cc3)CC2)c(Cl)c1)c1ccccc1.O=C(O)C(F)(F)F
Plasmodium falciparum [1]
  Inhibition: 90%
Plasmodium falciparum [2]
  Inhibition: 89%
HepG2
  Inhibition: 16%

## COc1cc2nc(NCCc3ccccc3)nc(NCc3cnn(C)c3C)c2cc1OC
Plasmodium falciparum [1]
  Inhibition: 99%
Plasmodium falciparum [2]
  Inhibition: 94%
HepG2
  Inhibition: 13%

## COc1cc(C(=O)N2C(c3nccs3)C(C(=O)N(OC)C(C)c3ccccc3)CC2(CC(C)C)C(=O)OC(C)(C)C)ccc1C(C)(C)C (stereo unspecified)
Plasmodium falciparum [1]
  Inhibition: 92%
Plasmodium falciparum [2]
  Inhibition: 92%
HepG2
  Inhibition: 12%

## COc1ccc(NC(=O)/C=C/c2cc(Br)ccc2F)cc1OCCN(C(C)C)C(C)C.O=C(O)C(F)(F)F
Plasmodium falciparum [1]
  Inhibition: 100%
Plasmodium falciparum [2]
  Inhibition: 14%
HepG2
  Inhibition: 22%

## Cc1ccccc1C1CCN(C2CCC(NC(=O)c3ccc(-c4cccc(C(F)(F)F)c4)o3)CC2)CC1 (stereo unspecified)
Plasmodium falciparum [1]
  Inhibition: 99%
Plasmodium falciparum [2]
  Inhibition: 100%
HepG2
  Inhibition: 56%

## O=C(Nc1cccc(OC2CCN(Cc3ccc(F)cc3)CC2)c1)c1ccc(C(F)(F)F)cc1.O=C(O)C(F)(F)F
Plasmodium falciparum [1]
  Inhibition: 94%
Plasmodium falciparum [2]
  Inhibition: 6%
HepG2
  Inhibition: 28%
